# Values joined by “and” are separate entries in the source; they are usually repeats but may differ in a detail not shown here. Equal values may be shown once. Results filed as inconclusive are left out. Entries that show only a call come without a potency. Unmarked numbers belong to inactive results. Active and inactive are the calls of the source. Calls come from the whole dose curve; as a rule, active = well fitted curve in the direction sought with a large enough effect; inconclusive = small, poorly fitted or top-dose-only effect, or another doubt; inactive = no such curve, though single readings can be large; an effect the other way counts as inactive or inconclusive. Non-standard residues stand in square brackets, D forms with d. Residues, ends and D or L forms follow the SMILES beside them. *: point of attachment. Sta = CC(C)C[C@H](N)[C@@H](O)CC(=O)O; Isovaleryl = CC(C)CC(=O)*
# What was measured:
# [1] = qHTS of pediatric cancer cell lines to identify multiple opportunities for drug repurposing: Primary screen for BT-12 cells (AID 1347101); note: nearly all actives have a fitted effect of over 25% in size; note: potency is the fitted concentration of half-maximal effect
# How it was run: (§1)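 Cells (500-1,000/well) rested 5 h, then received compounds for 48 h; metabolically active cells were measured by CellTiter-Glo luminescence. Final concentrations spanned up to 46 µM (MIPE, 11-point) or 0.59 nM-46 µM (NPC, 8-point) in primary screens, 11-point in follow-ups.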
# [2] = qHTS of pediatric cancer cell lines to identify multiple opportunities for drug repurposing: Primary screen for Rh18 cells (AID 1347102); note: nearly all actives have a fitted effect of over 65% in size; note: potency is the fitted concentration of half-maximal effect
# How it was run: (§2)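 Viability after 48 h compound treatment at 37C, 500-1,000 cells/well, read as ATP luminescence with CellTiter-Glo. Primary screens used 11-point (MIPE, 0.78 nM-46 µM) or 8-point (NPC, 0.59 nM-46 µM) final concentrations; follow-up screens used 11-point dilutions.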
# [3] = qHTS of pediatric cancer cell lines to identify multiple opportunities for drug repurposing: Primary screen for OHS-50 cells (AID 1347103); note: nearly all actives have a fitted effect of over 40% in size; note: potency is the fitted concentration of half-maximal effect
# How it was run: as §1
# [4] = qHTS of pediatric cancer cell lines to identify multiple opportunities for drug repurposing: Primary screen for RD cells (AID 1347104); note: nearly all actives have a fitted effect of over 55% in size; note: potency is the fitted concentration of half-maximal effect
# How it was run: (§3)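 Following a 5-hour attachment period, cells at 500-1,000/well received compounds and were cultured for 48 hours. CellTiter-Glo was added and luminescence read to estimate viable, metabolically active cells.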
# [5] = qHTS of pediatric cancer cell lines to identify multiple opportunities for drug repurposing: Primary screen for MG 63 (6-TG R) cells (AID 1347105); note: nearly all actives have a fitted effect of over 50% in size; note: potency is the fitted concentration of half-maximal effect
# How it was run: as §3
# [6] = qHTS of pediatric cancer cell lines to identify multiple opportunities for drug repurposing: Primary screen for control Hh wild type fibroblast cells (AID 1347106); note: nearly all actives have a fitted effect of over 55% in size; note: potency is the fitted concentration of half-maximal effect;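 for activity change, negative = cytotoxic: series mostly up to about 46 µM; a drop in luminescence marks cytotoxicity and a rise apparent proliferation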
# How it was run: as §2
# [7] = qHTS of pediatric cancer cell lines to identify multiple opportunities for drug repurposing: Primary screen for Rh30 cells (AID 1347107); note: series mostly up to about 46 µM; nearly all actives have a fitted effect of over 75% in size
# How it was run: as §2
# [8] = qHTS of pediatric cancer cell lines to identify multiple opportunities for drug repurposing: Primary screen for Rh41 cells (AID 1347108);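 note: series mostly up to about 46 µM; luminescence drop marks cytotoxic hits; nearly all actives have a fitted effect of over 70% in size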
# How it was run: as §3
# [9] = qHTS of pediatric cancer cell lines to identify multiple opportunities for drug repurposing: Confirmatory screen for NB1643 cells (AID 1347109); note: nearly all actives have a fitted effect of over 45% in size; note: potency is the fitted concentration of half-maximal effect
# How it was run: as §2
# [10] = qHTS of pediatric cancer cell lines to identify multiple opportunities for drug repurposing: Confirmatory screen for A673 cells (AID 1347110);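 note: cells exposed to compound for 48 h before the viability read; nearly all actives have a fitted effect of over 65% in size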; note: potency is the fitted concentration of half-maximal effect
# How it was run: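 A673 cells seeded at 500-1,000 cells/well, rested 5 h, then dosed; primary MIPE 11-point (0.78 nM to 46 µM), NPC (0.59 nM to 46 µM); confirmatory 11-point. CellTiter-Glo luminescence after 48 h.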
# [11] = qHTS of pediatric cancer cell lines to identify multiple opportunities for drug repurposing: Confirmatory screen for BT-12 cells (AID 1347112); note: nearly all actives have a fitted effect of over 55% in size; note: potency is the fitted concentration of half-maximal effect
# How it was run: as §2
# [12] = qHTS of pediatric cancer cell lines to identify multiple opportunities for drug repurposing: Confirmatory screen for LAN-5 cells (AID 1347113); note: nearly all actives have a fitted effect of over 65% in size; note: potency is the fitted concentration of half-maximal effect
# How it was run: as §2
# [13] = qHTS of pediatric cancer cell lines to identify multiple opportunities for drug repurposing: Confirmatory screen for NB-EBc1 cells (AID 1347115);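 note: cells exposed to compound for 48 h before the viability read; nearly all actives have a fitted effect of over 45% in size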; note: potency is the fitted concentration of half-maximal effect
# How it was run: as §2
# [14] = qHTS of pediatric cancer cell lines to identify multiple opportunities for drug repurposing: Confirmatory screen for BT-37 cells (AID 1347117); note: nearly all actives have a fitted effect of over 55% in size; note: potency is the fitted concentration of half-maximal effect
# How it was run: as §2
# [15] = qHTS of pediatric cancer cell lines to identify multiple opportunities for drug repurposing: Confirmatory screen for MG 63 (6-TG R) cells (AID 1347119); note: nearly all actives have a fitted effect of over 55% in size; note: potency is the fitted concentration of half-maximal effect
# How it was run: as §2
# [16] = qHTS of pediatric cancer cell lines to identify multiple opportunities for drug repurposing: Confirmatory screen for control Hh wild type fibroblast cells (AID 1347121); note: nearly all actives have a fitted effect of over 70% in size; note: potency is the fitted concentration of half-maximal effect
# How it was run: as §2
# [17] = qHTS of pediatric cancer cell lines to identify multiple opportunities for drug repurposing: Confirmatory screen for RD cells (AID 1347124);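 note: cells exposed to compound for 48 h before viability readout; nearly all actives have a fitted effect of over 65% in size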; note: potency is the fitted concentration of half-maximal effect
# How it was run: as §2
# [18] = qHTS of pediatric cancer cell lines to identify multiple opportunities for drug repurposing: Confirmatory screen for Rh18 cells (AID 1347125); note: nearly all actives have a fitted effect of over 55% in size; note: potency is the fitted concentration of half-maximal effect
# How it was run: as §2
# [19] = qHTS of pediatric cancer cell lines to identify multiple opportunities for drug repurposing: Confirmatory screen for SJ-GBM2 cells (AID 1347116); note: nearly all actives have a fitted effect of over 60% in size; note: potency is the fitted concentration of half-maximal effect
# How it was run: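 Viability measured as metabolically active cells via CellTiter-Glo luminescence following 48 hours of compound exposure, 11-point dilutions in confirmatory testing. 500-1,000 cells/well plated 5 hours before dosing; controls were DMSO and 2.3 µM bortezomib.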
# [20] = qHTS of pediatric cancer cell lines to identify multiple opportunities for drug repurposing: Confirmatory screen for U-2 OS cells (AID 1347122); note: nearly all actives have a fitted effect of over 65% in size; note: potency is the fitted concentration of half-maximal effect
# How it was run: as §2
smiles,measurement,setting,value
C=C(c1ccc(C(=O)O)cc1)c1cc2c(cc1C)C(C)(C)CCC2(C)C,Potency,[1],inactive
same,Potency,[2],inactive
same,Potency,[3],3.89 µM (active)
same,Potency,[4],inactive
same,Potency,[5],inactive
same,Potency,[6],inactive
same,Potency,[7],inactive
same,Potency,[8],inactive
same,Potency,[9],inactive
same,Potency,[10],inactive
same,Potency,[11],inactive
same,Potency,[12],inactive
same,Potency,[13],inactive
same,Potency,[14],inactive
same,Potency,[15],inactive
same,Potency,[16],inactive
same,Potency,[17],inactive
same,Potency,[18],inactive
O=C(O)c1cc(=O)c2c(OCC(O)COc3cccc4oc(C(=O)O)cc(=O)c34)cccc2o1,Potency,[1],inactive
same,Potency,[2],inactive
same,Potency,[3],inactive
same,Potency,[4],inactive
same,Potency,[6],inactive
same,Potency,[7],inactive
CN(C)c1ccc2nc3ccc(=[N+](C)C)cc-3sc2c1,Potency,[1],6.85 µM (active) and 3.09 µM (active)
same,Potency,[2],7.43 µM (active) and 3.35 µM (active)
same,Potency,[3],1.37 µM (active) and 872 nM (active)
same,Potency,[4],2.35 µM (active) and 3.76 µM (active)
same,Potency,[5],3.72 µM (active) and 2.11 µM (active)
same,Potency,[6],11.9 µM (active)
same,Potency,[9],3.29 µM (active)
same,Potency,[10],8.27 µM (active)
same,Potency,[11],1.04 µM (active)
same,Potency,[12],3.69 µM (active)
same,Potency,[13],6.57 µM (active)
same,Potency,[19],1.47 µM (active)
same,Potency,[14],0.928 µM (active)
same,Potency,[15],0.928 µM (active)
same,Potency,[16],18.5 µM (active)
same,Potency,[20],2.93 µM (active)
same,Potency,[17],14.7 µM (active)
same,Potency,[18],6.57 µM (active)
CCN(CCO)CCCC(C)Nc1ccnc2cc(Cl)ccc12 (configuration not stated),Potency,[1],inactive
same,Potency,[2],inactive
same,"activity change, negative = cytotoxic",[3],-4.93% [at 6.18 µM]
same,"activity change, negative = cytotoxic",[4],5.84% [at 4.84 µM]
same,"activity change, negative = cytotoxic",[5],6.76% [at 4.84 µM]
same,Potency,[6],inactive
same,Potency,[7],inactive
same,Potency,[9],inactive
same,Potency,[10],inactive
same,Potency,[11],inactive
same,Potency,[13],inactive
same,Potency,[14],inactive
same,Potency,[15],inactive
same,Potency,[16],inactive
same,Potency,[20],inactive
same,Potency,[17],inactive
same,Potency,[18],inactive
Nc1ccn([C@@H]2O[C@H](CO)[C@@H](O)C2O)c(=O)n1 (some centres not stated),Potency,[1],inactive
same,Potency,[2],inactive
same,Potency,[3],inactive
same,Potency,[4],inactive
same,Potency,[5],inactive
same,Potency,[6],inactive
same,Potency,[7],inactive
same,Potency,[9],inactive
same,Potency,[10],16.5 µM (active)
same,Potency,[11],inactive
same,Potency,[12],inactive
same,Potency,[13],inactive
same,Potency,[19],inactive
same,Potency,[15],inactive
same,Potency,[16],inactive
same,Potency,[20],inactive
same,Potency,[17],inactive
CCN(CC)CCOc1ccc(Nc2ncc3cc(-c4c(Cl)cccc4Cl)c(=O)n(C)c3n2)cc1,Potency,[1],19.3 µM (active)
same,Potency,[2],372 nM (active)
same,Potency,[3],0.122 µM (active)
same,Potency,[4],743 nM (active)
same,Potency,[5],187 nM (active)
same,Potency,[9],9.27 µM (active)
same,Potency,[10],0.185 µM (active)
same,Potency,[11],11.7 µM (active)
same,Potency,[13],18.5 µM (active)
same,Potency,[19],2.33 µM (active)
same,Potency,[14],4.65 µM (active)
same,Potency,[15],0.261 µM (active)
same,Potency,[20],0.657 µM (active)
same,Potency,[17],2.33 µM (active)
same,Potency,[18],14.7 µM (active)
c1ccc2[nH]c(-c3cscn3)nc2c1,Potency,[1],inactive
same,Potency,[2],inactive
same,Potency,[3],inactive
same,Potency,[4],inactive
same,Potency,[6],inactive
same,Potency,[7],inactive
CCCCN(CCCC)CCC(O)c1cc2c(Cl)cc(Cl)cc2c2cc(C(F)(F)F)ccc12 (configuration not stated),Potency,[1],inactive
same,Potency,[2],inactive
same,Potency,[3],30.6 µM (active)
same,Potency,[4],inactive
same,Potency,[6],inactive
same,Potency,[7],inactive
same,Potency,[8],inactive
O=C(O)c1cccnc1Nc1cccc(C(F)(F)F)c1,Potency,[1],inactive
same,Potency,[2],inactive
same,Potency,[3],inactive
same,Potency,[4],inactive
same,Potency,[6],inactive
same,Potency,[7],inactive
same,Potency,[8],inactive
Nc1ccc(S(N)(=O)=O)cc1,Potency,[1],inactive
same,Potency,[2],inactive
same,Potency,[3],inactive
same,Potency,[4],inactive
same,Potency,[6],inactive
same,Potency,[7],inactive
C[C@H](Cc1ccc(O)c(O)c1)[C@@H](C)Cc1ccc(O)c(O)c1,Potency,[1],15.3 µM (active)
same,Potency,[2],18700 nM (active)
same,Potency,[3],24.3 µM (active)
same,Potency,[6],inactive
Cc1nccn1CC1CCc2c(c3ccccc3n2C)C1=O (configuration not stated),Potency,[1],inactive
same,Potency,[2],inactive
same,Potency,[4],inactive
same,Potency,[5],inactive
same,Potency,[6],inactive
same,Potency,[7],inactive
CN(C)C(=O)COC(=O)Cc1ccc(OC(=O)c2ccc(N=C(N)N)cc2)cc1,Potency,[1],inactive
same,Potency,[2],inactive
same,Potency,[3],inactive
same,Potency,[4],inactive
same,Potency,[7],inactive
CN(c1nccc(=O)[nH]1)C1CCN(c2nc3ccccc3n2Cc2ccc(F)cc2)CC1,Potency,[1],inactive
same,Potency,[2],inactive
same,Potency,[4],inactive
same,Potency,[5],inactive
same,Potency,[6],inactive
same,Potency,[7],inactive
COC(=O)C1=C(C)NC(C)=C(C(=O)OCCCN2CCC(c3ccccc3)(c3ccccc3)CC2)C1c1cccc([N+](=O)[O-])c1 (configuration not stated),Potency,[1],inactive
same,Potency,[2],inactive
same,Potency,[4],inactive
same,Potency,[6],inactive
same,Potency,[7],inactive
same,Potency,[8],inactive
C[Se]CCC(N)C(=O)O (configuration not stated),Potency,[1],inactive
same,Potency,[2],inactive
same,Potency,[3],inactive
same,Potency,[4],inactive
same,Potency,[6],inactive
same,Potency,[8],inactive
Cc1c(C(=O)NN2CCCCC2)nn(-c2ccc(Cl)cc2Cl)c1-c1ccc(Cl)cc1,Potency,[1],4.85 µM (active)
same,Potency,[3],4.85 µM (active)
same,Potency,[4],18700 nM (active)
same,Potency,[6],inactive
same,Potency,[7],inactive
same,Potency,[10],20.8 µM (active)
same,Potency,[19],inactive
same,Potency,[16],inactive
same,Potency,[20],16.5 µM (active)
same,Potency,[17],inactive
C[C@@H](c1ncncc1F)[C@](O)(Cn1cncn1)c1ccc(F)cc1F,Potency,[1],inactive
same,Potency,[2],inactive
same,Potency,[4],inactive
same,Potency,[6],inactive
same,Potency,[7],inactive
Clc1ccc(C(Cn2ccnc2)OCc2ccc(Sc3ccccc3)cc2)c(Cl)c1 (configuration not stated),Potency,[1],inactive
same,Potency,[2],inactive
same,Potency,[3],inactive
same,Potency,[5],inactive
same,Potency,[6],inactive
same,Potency,[7],inactive
same,Potency,[8],inactive
same,Potency,[10],1.17 µM (active)
same,Potency,[11],29.3 µM (active)
same,Potency,[19],inactive
same,Potency,[14],26.1 µM (active)
same,Potency,[20],18.5 µM (active)
same,Potency,[18],inactive
CC(C)CC(=O)N[C@H](C(=O)N[C@H](C(=O)N[C@@H](CC(C)C)[C@@H](O)CC(=O)N[C@@H](C)C(=O)N[C@@H](CC(C)C)[C@@H](O)CC(=O)O)C(C)C)C(C)C (Isovaleryl-VV[Sta]A[Sta]-OH),Potency,[1],inactive
same,Potency,[2],inactive
same,Potency,[3],inactive
same,Potency,[4],inactive
same,Potency,[6],inactive
same,Potency,[7],inactive
same,Potency,[9],16.5 µM (active)
same,Potency,[10],1.47 µM (active)
same,Potency,[13],inactive
